Experimental data as given in PubChem BioAssay AID1159580 (chemical genetic matrix, 2015).
Among all 5,500 compounds or so, about 2,000 (36%) were called active. Not shown: some 18% with an inconclusive outcome. Rule as the data show it: active = normalized growth mostly below about 0.91 (no sharp cut-off); inconclusive = no clear call, values can overlap the other calls; inactive = mostly above about 0.92. Some of the results follow.

Assay: chemical genetic growth profiling, strain panel (AID 1159580);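 also: tested at 20 µM; growth read once vehicle control cultures reached saturation at 30 °C; 1 = growth at the plate median or of vehicle wells; lower values mean less growth of the strain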
Settings: growth OD
[1] = S. cerevisiae deletion strains, locus YAL013W, strain DEP1, stronger effect = lower value
[2] = S. cerevisiae deletion strains, locus YBR229C, strain ROT2, stronger effect = lower value
[3] = S. cerevisiae deletion strains, locus YDL101C, strain DUN1, stronger effect = lower value
[4] = S. cerevisiae deletion strains, locus YDR150W, strain NUM1, stronger effect = lower value
[5] = S. cerevisiae deletion strains, locus YEL061C, strain CIN8, stronger effect = lower value
[6] = S. cerevisiae deletion strains, locus YGR078C, strain PAC10, stronger effect = lower value
[7] = S. cerevisiae deletion strains, locus YHR030C, strain SLT2, stronger effect = lower value
[8] = S. cerevisiae deletion strains, locus YHR087W, strain rtc3, stronger effect = lower value
[9] = S. cerevisiae deletion strains, locus YJR043C, strain POL32, stronger effect = lower value
[10] = S. cerevisiae deletion strains, locus YJR075W, strain HOC1, stronger effect = lower value
[11] = S. cerevisiae deletion strains, locus YLR039C, strain RIC1, stronger effect = lower value
[12] = S. cerevisiae deletion strains, locus YLR058C, strain SHM2 (second series), stronger effect = lower value
[13] = S. cerevisiae deletion strains, locus YLR085C, strain ARP6, stronger effect = lower value
[14] = S. cerevisiae deletion strains, locus YLR262C, strain YPT6, stronger effect = lower value
[15] = S. cerevisiae deletion strains, locus YML094W, strain GIM5, stronger effect = lower value
[16] = S. cerevisiae deletion strains, locus YMR219W, strain ESC1, stronger effect = lower value
[17] = S. cerevisiae deletion strains, locus YMR263W, strain SAP30, stronger effect = lower value
[18] = S. cerevisiae deletion strains, locus YNL153C, strain GIM3, stronger effect = lower value
[19] = S. cerevisiae deletion strains, locus YNL298W, strain CLA4 (second series), stronger effect = lower value
[20] = S. cerevisiae deletion strains, locus YNL322C, strain KRE1, stronger effect = lower value
[21] = S. cerevisiae deletion strains, locus YNR030W, strain Alg12, stronger effect = lower value
[22] = S. cerevisiae deletion strains, locus YPL055C, strain LGE1, stronger effect = lower value
[23] = S. cerevisiae deletion strains, locus YPL241C, strain CIN2, stronger effect = lower value
[24] = S. cerevisiae deletion strains, locus YPR135W, strain CTF4, stronger effect = lower value

Measured: normalized growth

O=[N+]([O-])c1cc(Cl)c(Sc2ccccc2)cc1Sc1ccccc1
inactive: [1] 0.995 | [2] 0.999 | S. cerevisiae deletion strains, locus YCL061C, strain MRC1, stronger effect = lower value 0.974 | [3] 1.01 | [4] 0.983 | [5] 0.998 | [6] 0.999 | [7] 0.922 | [8] 0.998 | S. cerevisiae deletion strains, locus YJL187C, strain SWE1, stronger effect = lower value 1.03 | [9] 0.992 | [10] 0.994 | [11] 0.998 | [12] 0.992 | [13] 1.03 | [14] 0.909 | [15] 1.03 | [16] 1.01 | [17] 1.01 | [18] 0.993 | [19] 1.01 | [20] 1.01 | [21] 0.977 | S. cerevisiae deletion strains, locus YOL006C, strain TOP1, stronger effect = lower value 0.998 | [22] 1.01 | [23] 1.01 | [24] 0.925 | S. cerevisiae strains, strain wild type, stronger effect = lower value 1.01

O=C(O)c1ccccc1Sc1c(C(=O)O)cc([N+](=O)[O-])cc1[N+](=O)[O-]
inactive: [1] 1.01 | [2] 1.01 | [3] 1.02 | S. cerevisiae deletion strains, locus YDL134C, strain PPH21, stronger effect = lower value 0.976 | [4] 0.988 | [5] 0.994 | [6] 1.01 | [7] 1.01 | [8] 0.993 | [9] 1 | [10] 1 | [11] 1 | [12] 0.994 | [13] 0.989 | [14] 0.984 | [15] 1.08 | [16] 1.01 | [17] 0.994 | [18] 1.03 | [19] 0.964 | [20] 1.02 | [21] 1.01 | [22] 1.02 | [23] 1.08 | [24] 1.09
